Activity calls are given as the source filed them.
Experiment: small-molecule binders of probe aLefty1, primary screen, biochemical, small-molecule microarray, 635/667 nm fluorescence (AID 1153);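 note: score merges spot fluorescence with signal-to-noise ratio from the scanned slide images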
Settings: higher = more signal

Row | Structure (SMILES) | composite z-score
1 | CC(C)C[C@@H]1NC(=O)[C@@H]2C[C@H](C(=O)NCCCCN(C)C)[C@H](c3ccc(O)cc3)N2C1=O | -0.0655
2 | COCCOC(=O)N1C(=O)[C@@]2(c3cc(C#Cc4ccc(OC)cc4)ccc31)[C@H](c1ccc(O)cc1)N1[C@H](c3ccccc3)[C@H](c3ccccc3)OC(=O)[C@H]1[C@@H]2C(=O)N1CCN(c2ncccn2)CC1 | -0.0601
3 | CCOC(=O)C1=CC[C@@H](c2cccc(Cl)c2)N(S(=O)(=O)c2ccc(C)cc2)[C@H]1c1ccc(C#N)cc1 | 0.514

Experiment: PSAC antagonists in infected red cells, primary screen, cell-based, P. falciparum Indochina, OD700, 1 h (AID 1154)
Settings: P. falciparum Indochina infected RBC osmotic lysis, higher = more signal, called active from +8 up or from −8 down

Row | Structure (SMILES) | z-score
4 | COC(=O)c1c2oc(c1C(=O)OC)C(=O)N[C@H](Cc1ccccc1)Cn1nncc1C1(CCCCC1)NC(=O)N[C@H](CO)CC2 | 5.12 (inactive)
5 | CCOC1=C2C(c3ccc(C)cc3)N(S(=O)(=O)c3ccc(C)cc3)CC2n2c(=O)n(-c3ccccc3)c(=O)n2C1 (stereo not drawn) | 1.08 (inactive)
6 | C[C@H]1C2[C@H](Cc3ccccc3)NC(=O)[C@]23C(=O)N[C@H](Cc2ccccc2)C(=O)N[C@H](Cc2ccccc2)C(=O)NC/C=C/CCC/C=C/C3[C@@H]2O[C@]12C (stereo partly drawn) | 1.75 (inactive)
7 | Cc1ccc(S[C@]2(C(=O)NCCCN(C)C)CC(=O)N(C(C)C)[C@@H]2c2ccc(CO)cc2I)cc1 | 6.19 (inactive)
8 | O=C1O[C@@H](c2ccccc2)[C@@H](c2ccccc2)N2[C@@H](c3ccc(O)cc3)[C@]3(C(=O)Nc4ccccc43)[C@@H](C(=O)N3CCCCCCC3)[C@H]12 | 0.571 (inactive)
9 | COc1ccc(C#Cc2ccc3c(c2)[C@]2(C(=O)N3)[C@H](C(=O)N3CCN(c4ncccn4)CC3)[C@H]3C(=O)O[C@H](c4ccccc4)[C@H](c4ccccc4)N3[C@@H]2c2ccc(O)cc2)cc1 | 1.5 (inactive)
10 | COCCCNC(=O)[C@@]1(C)c2ccccc2C(=O)N(Cc2ccccc2)[C@H]1c1ccc(CO)cc1 | 2.68 (inactive)
11 | C=CCC(OC(C)=O)[C@@H]1[C@@H](N(Cc2cc3ccccc3o2)C(=O)c2cccc3ccccc23)c2cc(OCCCO)ccc2N1C(=O)Cc1ccc(OC)cc1 (stereo partly drawn) | 1.7 (inactive)
12 | CC1CC/C=C\[C@H]2OC34C=CCN(c5ccc6ccccc6c5)C(=O)[C@H]3N(CCCCCO)C(=O)[C@@H]4C2C(=O)O1 (stereo partly drawn) | 0.157 (inactive)
13 | CN(C)CCCC[C@@H]1NC(=O)[C@@H]2C[C@H](C(=O)NCCCCCN)[C@H](c3ccc(O)cc3)N2C1=O | -0.327 (inactive)
14 | CC(=O)n1cc(C(O)C2C=CC3C(=O)N(c4ccccc4)C(=O)C3N2Nc2ccc(C#N)cc2)c2ccccc21 (stereo not drawn) | 21.5 (active)
15 | COc1cc(NN2C(C(O)c3ccccc3)C=CC3C(=O)N(c4ccccc4)C(=O)C32)cc(OC)c1OC (stereo not drawn) | 1.38 (inactive)
16 | C/C=C/[C@H](CCn1cc([C@H](O)c2ccccc2)nn1)[Si](C)(C)c1ccc(OC)cc1 | 5.6 (inactive)
17 | C=C(C(=O)CC[C@@H](OC(=O)c1cccnc1)c1ccc(CO)o1)C(C)C | 1.42 (inactive)
18 | C=CCC(OC(C)=O)[C@@H]1[C@@H](N(Cc2cc3ccccc3o2)C(=O)c2cccc3ccccc23)c2cc(OCCCO)ccc2N1C(=O)Cc1ccc2ccccc2c1 (stereo partly drawn) | 2.06 (inactive)
19 | Cc1ccccc1/C=C/C=O | 0.51 (inactive)
20 | [N-]=[N+]=NCc1ccccc1C[C@]1(C(=O)NCc2ccccc2)COC(c2ccc(OCCCO)cc2)=N1 | 28.9 (active)
21 | COCCOC(=O)N1C(=O)[C@@]2(c3cc(C#CC4=CCCCC4)ccc31)[C@H](C(=O)N1CCN(c3ncccn3)CC1)[C@H]1C(=O)O[C@H](c3ccccc3)[C@H](c3ccccc3)N1[C@@H]2c1ccc(OCCO)cc1 | 5.23 (inactive)

Row | Structure (SMILES) | z-score
22 | COC(=O)C(CC#Cc1ccc2c(c1)[C@]1(C(=O)N2)[C@H](C(=O)N2CCCCCCC2)[C@H]2C(=O)O[C@H](c3ccccc3)[C@H](c3ccccc3)N2[C@@H]1c1ccccc1OCCO)C(=O)OC | 1.49 (inactive)
23 | NC(=O)[C@]1(Cc2ccccc2)N=C(c2ccc(OCCCO)cc2)O[C@@H]1c1ccccc1 | 26.5 (active)
24 | CCCCN1CC=CC23O[C@@H]4C=CCCOC(=O)C4[C@H]2C(=O)N(CCCO)[C@@H]3C1=O (stereo partly drawn) | 0.158 (inactive)
25 | C=CC[C@@]1(C(=O)OC)N=C(c2ccc(OCCCO)cc2)O[C@@H]1c1ccccc1CN=[N+]=[N-] | 26.9 (active)
26 | C=CC[C@@]1(C(N)=O)N=C(c2ccc(OCCCO)cc2)O[C@@H]1c1ccccc1N=[N+]=[N-] | 32.8 (active)
27 | Cc1ccc(N2C(=O)c3ccccc3[C@@H](C(=O)NCC(C)C)[C@@H]2c2ccc(CO)cc2)nc1 | 3.15 (inactive)
28 | CN1C(=O)C2C=CC(C(O)c3ccc(Br)cc3)N(Nc3ccccc3)C2C1=O (stereo not drawn) | 0.884 (inactive)
29 | CCCC[C@@H]1C[C@H]1[C@@H](NC(=O)c1ccccc1)c1ccccc1 | 0.713 (inactive)
30 | CN(C)CCCCCCNC(=O)[C@@H]1C[C@@H]2C(=O)NCC(=O)N2[C@@H]1c1cccc(OCCO)c1 | 2.11 (inactive)
31 | COC(=O)c1c(CC[C@@H](CO)NC(=O)Nc2ncn[nH]2)oc(C(=O)Cc2ccccc2)c1C(=O)OC | 0.658 (inactive)
32 | COC(=O)[C@@]1(Cc2ccc(F)cc2)[C@H]2c3cc(C(=O)N4CCCC4)n(CCc4ccc(OC)c(Br)c4)c3C[C@H]2CN1C(=O)c1ccccc1 | 7.48 (inactive)
33 | [N-]=[N+]=NCc1ccccc1[C@@H]1OC(c2ccc(OCCCO)cc2)=N[C@]1(Cc1ccccc1N=[N+]=[N-])C(N)=O | 20.5 (active)
34 | C#C[C@H](O[Si](C#CCCCCCC)(C(C)C)C(C)C)c1ccccc1 | 0.486 (inactive)
35 | CC(=O)NCCCC[C@@H]1NC(=O)[C@@H]2C[C@H](C(=O)NCc3ccc(F)cc3)[C@H](c3ccc(O)cc3)N2C1=O | 1.63 (inactive)
36 | CC(C)C[C@@H]1NC(=O)[C@@H]2C[C@H](C(=O)NCCCCN(C)C)[C@H](c3ccc(O)cc3)N2C1=O | -0.202 (inactive)
37 | COCCOC(=O)N1C(=O)[C@@]2(c3cc(C#Cc4ccc(OC)cc4)ccc31)[C@H](c1ccc(O)cc1)N1[C@H](c3ccccc3)[C@H](c3ccccc3)OC(=O)[C@H]1[C@@H]2C(=O)N1CCN(c2ncccn2)CC1 | 1.45 (inactive)
38 | CCOC(=O)C1=CC[C@@H](c2cccc(Cl)c2)N(S(=O)(=O)c2ccc(C)cc2)[C@H]1c1ccc(C#N)cc1 | 1.53 (inactive)

From PubChem BioAssay
